# Data published in article PMC11006913.
# Changes are numbered by the printed parent chain.
# How the values were obtained:
# Test in all cases: PBM; 200 nM protein, PBS
# Details in all cases: dsDNA, one strand shown
# [1] = target: HESX1 (Homo sapiens, UniProt Q9UBX0 95-180, R165K)
# [2] = target: HESX1 (Homo sapiens, UniProt Q9UBX0 95-180)
# [3] = target: HESX1 (Homo sapiens, UniProt Q9UBX0 95-180, P111T)
# [4] = target: HESX1 (Homo sapiens, UniProt Q9UBX0 95-180, R109Q)
# [5] = target: HESX1 (Homo sapiens, UniProt Q9UBX0 95-180, F115L)
# Chain of HESX1 (Homo sapiens, UniProt Q9UBX0 95-180, F115L) (Q9UBX0 95-180 F115L): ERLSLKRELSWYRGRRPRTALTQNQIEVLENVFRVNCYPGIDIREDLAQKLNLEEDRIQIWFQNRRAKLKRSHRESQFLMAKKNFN
# [6] = target: PRRX1 (Homo sapiens, UniProt P54821 80-166)
# Chain of PRRX1 (P54821 80-166): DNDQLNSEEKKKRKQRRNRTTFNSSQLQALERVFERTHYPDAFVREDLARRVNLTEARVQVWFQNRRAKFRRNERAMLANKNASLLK
# [7] = target: HOXB4 (Homo sapiens, UniProt P17483 148-234)
# Chain of HOXB4 (Homo sapiens, UniProt P17483 148-234) (P17483 148-234): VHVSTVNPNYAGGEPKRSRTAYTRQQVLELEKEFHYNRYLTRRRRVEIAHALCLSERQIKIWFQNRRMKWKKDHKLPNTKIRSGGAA
# [8] = target: SHOX (Homo sapiens, UniProt O15266 103-189)
# Chain of SHOX (Homo sapiens, UniProt O15266 103-189) (O15266 103-189): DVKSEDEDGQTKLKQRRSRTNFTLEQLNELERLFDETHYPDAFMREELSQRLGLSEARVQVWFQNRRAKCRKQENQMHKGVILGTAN
# [9] = target: ALX4 (Homo sapiens, UniProt Q9H161 200-286)
# Chain of ALX4 (Homo sapiens, UniProt Q9H161 200-286) (Q9H161 200-286): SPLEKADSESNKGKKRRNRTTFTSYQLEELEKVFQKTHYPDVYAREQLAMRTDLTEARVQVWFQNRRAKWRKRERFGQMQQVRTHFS
# [10] = target: ALX4 (Homo sapiens, UniProt Q9H161 200-286, Q225E)
# Chain of ALX4 (Homo sapiens, UniProt Q9H161 200-286, Q225E) (Q9H161 200-286 Q225E): as the sequence (Q9H161 200-286) above, with Q26E counted along it
# [11] = target: HOXB4 (Homo sapiens, UniProt P17483 148-234, V174I)
# Chain of HOXB4 (Homo sapiens, UniProt P17483 148-234, V174I) (P17483 148-234 V174I): as the sequence (P17483 148-234) above, with V27I counted along it
# [12] = target: T1, NKX2-6 (Homo sapiens, UniProt A6NCS4 118-204)
# T1 sequence: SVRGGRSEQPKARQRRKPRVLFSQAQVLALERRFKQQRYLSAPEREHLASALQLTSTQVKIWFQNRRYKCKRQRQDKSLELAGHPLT
# [13] = target: SHOX (Homo sapiens, UniProt O15266 103-189, R173C)
# Chain of SHOX (Homo sapiens, UniProt O15266 103-189, R173C) (O15266 103-189 R173C): as the sequence (O15266 103-189) above, with R71C counted along it
# [14] = target: T2, NKX2-6 (Homo sapiens, UniProt A6NCS4 118-204, F151L)
# T2 sequence: T1 sequence with F34L
# [15] = target: HOXD13 (Homo sapiens, UniProt P35453 263-343, T313R)
# Chain of HOXD13 (Homo sapiens, UniProt P35453 263-343, T313R) (P35453 263-343 T313R): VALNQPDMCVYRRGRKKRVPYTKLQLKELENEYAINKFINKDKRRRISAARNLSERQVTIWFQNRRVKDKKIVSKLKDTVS
# [16] = target: HOXD13 (Homo sapiens, UniProt P35453 263-343)
# Chain of HOXD13 (Homo sapiens, UniProt P35453 263-343) (P35453 263-343): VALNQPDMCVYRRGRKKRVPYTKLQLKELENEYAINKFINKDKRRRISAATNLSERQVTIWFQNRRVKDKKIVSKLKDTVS
# [17] = target: HOXD13 (Homo sapiens, UniProt P35453 263-343, T313A)
# Chain of HOXD13 (Homo sapiens, UniProt P35453 263-343, T313A) (P35453 263-343 T313A): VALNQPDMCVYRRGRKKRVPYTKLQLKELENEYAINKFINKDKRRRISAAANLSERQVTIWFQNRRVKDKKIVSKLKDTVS
# [18] = target: CRX (Homo sapiens, UniProt O43186 26-111)
# Chain of CRX (Homo sapiens, UniProt O43186 26-111) (O43186 26-111): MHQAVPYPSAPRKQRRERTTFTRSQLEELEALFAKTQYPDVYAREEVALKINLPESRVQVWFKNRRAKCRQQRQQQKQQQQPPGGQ
# [19] = target: HOXC9 (Homo sapiens, UniProt P31274 178-260, K195R)
# Chain of HOXC9 (Homo sapiens, UniProt P31274 178-260, K195R) (P31274 178-260 K195R): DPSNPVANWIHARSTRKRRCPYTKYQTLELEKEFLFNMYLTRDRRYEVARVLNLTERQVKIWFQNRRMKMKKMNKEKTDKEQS
# [20] = target: T3, PAX4 (Homo sapiens, UniProt O43316 9-242, R200K)
# T3 sequence: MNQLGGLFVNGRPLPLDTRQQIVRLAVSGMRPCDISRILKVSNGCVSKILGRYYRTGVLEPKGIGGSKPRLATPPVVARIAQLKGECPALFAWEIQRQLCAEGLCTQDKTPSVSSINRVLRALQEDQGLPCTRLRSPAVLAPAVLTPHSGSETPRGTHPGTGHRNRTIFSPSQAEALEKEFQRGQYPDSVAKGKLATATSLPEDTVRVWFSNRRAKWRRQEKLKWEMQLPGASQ
# [21] = target: T4, PAX4 (Homo sapiens, UniProt O43316 9-242)
# T4 sequence: T3 sequence with K192R
# [22] = target: CRX (Homo sapiens, UniProt O43186 26-111, E42D)
# Chain of CRX (Homo sapiens, UniProt O43186 26-111, E42D) (O43186 26-111 E42D): as the sequence (O43186 26-111) above, with E17D counted along it
# [23] = target: HOXC9 (Homo sapiens, UniProt P31274 178-260)
# Chain of HOXC9 (Homo sapiens, UniProt P31274 178-260) (P31274 178-260): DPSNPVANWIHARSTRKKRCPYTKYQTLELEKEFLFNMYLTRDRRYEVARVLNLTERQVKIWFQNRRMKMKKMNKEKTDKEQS
# [24] = target: ALX3 (Homo sapiens, UniProt O95076 139-225, N203Q)
# Chain of ALX3 (Homo sapiens, UniProt O95076 139-225, N203Q) (O95076 139-225 N203Q): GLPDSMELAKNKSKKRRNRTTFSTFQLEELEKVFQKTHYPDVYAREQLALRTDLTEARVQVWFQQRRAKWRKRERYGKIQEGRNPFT
# [25] = target: T5, PAX4 (Homo sapiens, UniProt O43316 9-242, R200Q)
# T5 sequence: T3 sequence with K192Q
# [26] = target: HOXC9 (Homo sapiens, UniProt P31274 178-260, R193K)
# Chain of HOXC9 (Homo sapiens, UniProt P31274 178-260, R193K) (P31274 178-260 R193K): as the sequence (P31274 178-260) above, with R16K counted along it
# [27] = target: T6, PAX4 (Homo sapiens, UniProt O43316 9-242, F177V)
# T6 sequence: T3 sequence with F169V, K192R
# [28] = target: ALX3 (Homo sapiens, UniProt O95076 139-225)
# Chain of ALX3 (Homo sapiens, UniProt O95076 139-225) (O95076 139-225): as the sequence (O95076 139-225 N203Q) above, with Q65N counted along it
# [29] = target: T7, PAX4 (Homo sapiens, UniProt O43316 9-242, F177Y)
# T7 sequence: T3 sequence with F169Y, K192R
# [30] = target: VAX1 (Homo sapiens, UniProt Q5SQQ9 86-172)
# Chain of VAX1 (Homo sapiens, UniProt Q5SQQ9 86-172) (Q5SQQ9 86-172): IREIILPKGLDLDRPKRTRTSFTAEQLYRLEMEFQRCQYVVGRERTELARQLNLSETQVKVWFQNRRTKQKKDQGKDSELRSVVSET
# [31] = target: ALX3 (Homo sapiens, UniProt O95076 139-225, L168Q)
# Chain of ALX3 (Homo sapiens, UniProt O95076 139-225, L168Q) (O95076 139-225 L168Q): as the sequence (O95076 139-225 N203Q) above, with L30Q, Q65N counted along it
# [32] = target: HOXC9 (Homo sapiens, UniProt P31274 178-260, R222W)
# Chain of HOXC9 (Homo sapiens, UniProt P31274 178-260, R222W) (P31274 178-260 R222W): as the sequence (P31274 178-260) above, with R45W counted along it
# [33] = target: ALX3 (Homo sapiens, UniProt O95076 139-225, L168V)
# Chain of ALX3 (Homo sapiens, UniProt O95076 139-225, L168V) (O95076 139-225 L168V): as the sequence (O95076 139-225 N203Q) above, with L30V, Q65N counted along it
# [34] = target: VAX1 (Homo sapiens, UniProt Q5SQQ9 86-172, T142I)
# Chain of VAX1 (Homo sapiens, UniProt Q5SQQ9 86-172, T142I) (Q5SQQ9 86-172 T142I): as the sequence (Q5SQQ9 86-172) above, with T57I counted along it
# [35] = target: T8, PAX4 (Homo sapiens, UniProt O43316 9-242, R227W)
# T8 sequence: T3 sequence with K192R, R219W
# [36] = target: CRX (Homo sapiens, UniProt O43186 26-111, R41L)
# Chain of CRX (Homo sapiens, UniProt O43186 26-111, R41L) (O43186 26-111 R41L): as the sequence (O43186 26-111) above, with R16L counted along it
# [37] = target: ALX3 (Homo sapiens, UniProt O95076 139-225, N203S)
# Chain of ALX3 (Homo sapiens, UniProt O95076 139-225, N203S) (O95076 139-225 N203S): as the sequence (O95076 139-225 N203Q) above, with Q65S counted along it
# [38] = target: VAX1 (Homo sapiens, UniProt Q5SQQ9 86-172, K157R)
# Chain of VAX1 (Homo sapiens, UniProt Q5SQQ9 86-172, K157R) (Q5SQQ9 86-172 K157R): as the sequence (Q5SQQ9 86-172) above, with K72R counted along it
# Chain of HESX1 (Homo sapiens, UniProt Q9UBX0 95-180, R165K) (Q9UBX0 95-180 R165K): as the sequence (Q9UBX0 95-180 F115L) above, with L21F, R71K counted along it
# Chain of HESX1 (Homo sapiens, UniProt Q9UBX0 95-180, P111T) (Q9UBX0 95-180 P111T): as the sequence (Q9UBX0 95-180 F115L) above, with P17T, L21F counted along it
# Chain of HESX1 (Homo sapiens, UniProt Q9UBX0 95-180) (Q9UBX0 95-180): as the sequence (Q9UBX0 95-180 F115L) above, with L21F counted along it
# Chain of HESX1 (Homo sapiens, UniProt Q9UBX0 95-180, R109Q) (Q9UBX0 95-180 R109Q): as the sequence (Q9UBX0 95-180 F115L) above, with R15Q, L21F counted along it
sequence,measurement,setting,value
ATGTATAA,binding signal,[1],"7.77 upbm affinity estimate (log intensity, higher = more binding, comparable within an allelic series)"
same,binding signal,[2],"7.72 upbm affinity estimate (log intensity, higher = more binding, comparable within an allelic series)"
same,binding signal,[3],"7.36 upbm affinity estimate (log intensity, higher = more binding, comparable within an allelic series)"
TATCAATA,binding signal,[1],"7.76 upbm affinity estimate (log intensity, higher = more binding, comparable within an allelic series)"
same,binding signal,[2],"7.98 upbm affinity estimate (log intensity, higher = more binding, comparable within an allelic series)"
same,binding signal,[4],"7.49 upbm affinity estimate (log intensity, higher = more binding, comparable within an allelic series)"
same,binding signal,[3],"7.63 upbm affinity estimate (log intensity, higher = more binding, comparable within an allelic series)"
same,binding signal,[5],"7.36 upbm affinity estimate (log intensity, higher = more binding, comparable within an allelic series)"
same,binding signal,[6],"11.7 upbm affinity estimate (log intensity, higher = more binding, comparable within an allelic series)"
AGCCTGGG,binding signal,[7],"7.59 upbm affinity estimate (log intensity, higher = more binding, comparable within an allelic series)"
same,binding signal,[8],"7.06 upbm affinity estimate (log intensity, higher = more binding, comparable within an allelic series)"
same,binding signal,[9],"7.98 upbm affinity estimate (log intensity, higher = more binding, comparable within an allelic series)"
same,binding signal,[10],"8.23 upbm affinity estimate (log intensity, higher = more binding, comparable within an allelic series)"
same,binding signal,[11],"7.58 upbm affinity estimate (log intensity, higher = more binding, comparable within an allelic series)"
same,binding signal,[12],"8.48 upbm affinity estimate (log intensity, higher = more binding, comparable within an allelic series)"
same,binding signal,[13],"7.22 upbm affinity estimate (log intensity, higher = more binding, comparable within an allelic series)"
same,binding signal,[14],"9.24 upbm affinity estimate (log intensity, higher = more binding, comparable within an allelic series)"
AATAGTGT,binding signal,[1],"7.52 upbm affinity estimate (log intensity, higher = more binding, comparable within an allelic series)"
same,binding signal,[2],"7.75 upbm affinity estimate (log intensity, higher = more binding, comparable within an allelic series)"
same,binding signal,[3],"7.31 upbm affinity estimate (log intensity, higher = more binding, comparable within an allelic series)"
CCGCAAGG,binding signal,[7],"7.78 upbm affinity estimate (log intensity, higher = more binding, comparable within an allelic series)"
same,binding signal,[8],"7.17 upbm affinity estimate (log intensity, higher = more binding, comparable within an allelic series)"
same,binding signal,[11],"7.66 upbm affinity estimate (log intensity, higher = more binding, comparable within an allelic series)"
same,binding signal,[15],"9.53 upbm affinity estimate (log intensity, higher = more binding, comparable within an allelic series)"
same,binding signal,[13],"7.2 upbm affinity estimate (log intensity, higher = more binding, comparable within an allelic series)"
same,binding signal,[16],"9.5 upbm affinity estimate (log intensity, higher = more binding, comparable within an allelic series)"
same,binding signal,[17],"9.67 upbm affinity estimate (log intensity, higher = more binding, comparable within an allelic series)"
CGAGGGTC,binding signal,[7],"7.67 upbm affinity estimate (log intensity, higher = more binding, comparable within an allelic series)"
same,binding signal,[18],"8.26 upbm affinity estimate (log intensity, higher = more binding, comparable within an allelic series)"
same,binding signal,[19],"9.55 upbm affinity estimate (log intensity, higher = more binding, comparable within an allelic series)"
same,binding signal,[20],"8.99 upbm affinity estimate (log intensity, higher = more binding, comparable within an allelic series)"
same,binding signal,[21],"9.09 upbm affinity estimate (log intensity, higher = more binding, comparable within an allelic series)"
same,binding signal,[11],"7.5 upbm affinity estimate (log intensity, higher = more binding, comparable within an allelic series)"
same,binding signal,[22],"8.34 upbm affinity estimate (log intensity, higher = more binding, comparable within an allelic series)"
same,binding signal,[23],"9.61 upbm affinity estimate (log intensity, higher = more binding, comparable within an allelic series)"
same,binding signal,[24],"7.7 upbm affinity estimate (log intensity, higher = more binding, comparable within an allelic series)"
same,binding signal,[25],"9.19 upbm affinity estimate (log intensity, higher = more binding, comparable within an allelic series)"
same,binding signal,[26],"9.61 upbm affinity estimate (log intensity, higher = more binding, comparable within an allelic series)"
same,binding signal,[27],"9.25 upbm affinity estimate (log intensity, higher = more binding, comparable within an allelic series)"
same,binding signal,[28],"7.59 upbm affinity estimate (log intensity, higher = more binding, comparable within an allelic series)"
same,binding signal,[29],"9.23 upbm affinity estimate (log intensity, higher = more binding, comparable within an allelic series)"
same,binding signal,[30],"6.87 upbm affinity estimate (log intensity, higher = more binding, comparable within an allelic series)"
same,binding signal,[31],"7.67 upbm affinity estimate (log intensity, higher = more binding, comparable within an allelic series)"
same,binding signal,[32],"9.69 upbm affinity estimate (log intensity, higher = more binding, comparable within an allelic series)"
same,binding signal,[33],"7.68 upbm affinity estimate (log intensity, higher = more binding, comparable within an allelic series)"
same,binding signal,[34],"7 upbm affinity estimate (log intensity, higher = more binding, comparable within an allelic series)"
same,binding signal,[35],"9.33 upbm affinity estimate (log intensity, higher = more binding, comparable within an allelic series)"
same,binding signal,[36],"8.26 upbm affinity estimate (log intensity, higher = more binding, comparable within an allelic series)"
same,binding signal,[37],"7.71 upbm affinity estimate (log intensity, higher = more binding, comparable within an allelic series)"
same,binding signal,[38],"7.08 upbm affinity estimate (log intensity, higher = more binding, comparable within an allelic series)"
GACTCGGC,binding signal,[7],"7.87 upbm affinity estimate (log intensity, higher = more binding, comparable within an allelic series)"
same,binding signal,[8],"7.16 upbm affinity estimate (log intensity, higher = more binding, comparable within an allelic series)"
same,binding signal,[11],"7.65 upbm affinity estimate (log intensity, higher = more binding, comparable within an allelic series)"
same,binding signal,[12],"9.17 upbm affinity estimate (log intensity, higher = more binding, comparable within an allelic series)"
same,binding signal,[13],"7.19 upbm affinity estimate (log intensity, higher = more binding, comparable within an allelic series)"
same,binding signal,[14],"9.23 upbm affinity estimate (log intensity, higher = more binding, comparable within an allelic series)"
